{"source": "ChEMBL document CHEMBL3988442", "about": "“University of Dundee, Small-Polar-MMV Screening Library” (2021)", "note": "The whole screen tested about 69,000 compounds, of which about 30 (0.04%) showed an effect of 50% or more. What follows is part of a selection rich in strong results, with near analogues and random picks from the rest.", "data": [{"target": "T1, Histidine--tRNA ligase (Trypanosoma cruzi (strain CL Brener)) (UniProt Q4DA54)", "T1 sequence (whole entry)": "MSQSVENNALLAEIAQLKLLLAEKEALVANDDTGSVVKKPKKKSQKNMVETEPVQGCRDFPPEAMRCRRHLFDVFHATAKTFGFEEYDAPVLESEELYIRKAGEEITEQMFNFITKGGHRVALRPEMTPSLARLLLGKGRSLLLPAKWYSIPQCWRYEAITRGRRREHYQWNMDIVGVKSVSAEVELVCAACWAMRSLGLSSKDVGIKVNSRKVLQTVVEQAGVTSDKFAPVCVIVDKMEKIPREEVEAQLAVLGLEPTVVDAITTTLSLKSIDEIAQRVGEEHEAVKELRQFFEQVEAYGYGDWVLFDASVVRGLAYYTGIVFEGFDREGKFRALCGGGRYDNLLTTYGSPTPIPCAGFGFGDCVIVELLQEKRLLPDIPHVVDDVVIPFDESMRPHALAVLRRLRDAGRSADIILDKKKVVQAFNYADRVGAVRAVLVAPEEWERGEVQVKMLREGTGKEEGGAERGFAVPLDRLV", "assay": "Trypanosoma cruzi histidyl tRNA synthetase (Tc-HisRS)", "assay_type": "functional", "parameters": "scale not given: direction of the effect not stated beside the values", "settings": "30 µM", "units": {"Percent Effect": "%"}, "values": [{"smiles": "CS(=O)(=O)NC[C@]12COC[C@H]1CN(C(=O)C1CCSCC1)C2", "Percent Effect": -6.35}, {"smiles": "NC(=O)c1ccc(OCC(=O)N2CCCC2c2ccc[nH]2)cc1", "note": "(centres undefined)", "Percent Effect": 9.13}, {"smiles": "Cn1cc(NC(=O)CCc2ccsc2)ccc1=O", "Percent Effect": 18.2}, {"smiles": "Cc1ccc(S(=O)(=O)N2C[C@H]3C[C@H](NC(=O)c4ccnn4C)[C@H]3C2)cc1", "Percent Effect": 5.95}, {"smiles": "CC(=O)N1C[C@@H]2CC[C@H](C1)N(S(=O)(=O)c1ccc(F)cc1Cl)C2", "Percent Effect": 3}, {"smiles": "CC(C)NC(=O)[C@H]1C[C@@H]2CN(C(=O)NCc3ccccc3)C[C@H]1O2", "Percent Effect": 9.09}, {"smiles": "O=C(CC1CC1)N[C@@H]1CN(C(=O)c2cccs2)C[C@@H]2CCCO[C@@H]21", "Percent Effect": 0}, {"smiles": "CC(=O)N1CC[C@@H]2O[C@@H](COCC(=O)N3CCCC3)CC[C@@H]21", "Percent Effect": 2.63}, {"smiles": "COc1cccc(-c2ncc(CN3CC[C@H]4CC[C@@H](C3)N4)s2)c1", "Percent Effect": 7.88}, {"smiles": "Cc1ccc(C(=O)N2CCO[C@H]3[C@@H](OCc4ccccn4)CC[C@@H]32)o1", "Percent Effect": 5.43}, {"smiles": "COCCNC(=O)c1ccc2ccc(N(C)CC3CC3)n2c1", "Percent Effect": 26.4}, {"smiles": "CO[C@H]1[C@@H]2CC[C@H]1CN(c1nc(C)nc3ccsc13)C2", "Percent Effect": -6.52}, {"smiles": "O=C(O)c1cncc(Cc2ccc(F)cc2)c1", "Percent Effect": 62.8}, {"smiles": "CNc1nc2c(s1)C(c1c(F)cccc1Cl)CC(=O)N2", "note": "(centres undefined)", "Percent Effect": 52.2}, {"smiles": "Cc1ccc(N2CC3(CCN(c4nccs4)C3)C2)nn1", "Percent Effect": 4.96}, {"smiles": "Cc1csc(CN2CC[C@H]3C[C@H](c4nnc(C)[nH]4)O[C@@H]3C2)n1", "Percent Effect": -2.48}, {"smiles": "Cc1nc(CNC2CCCN(c3cccnn3)C2)no1", "note": "(centres undefined)", "Percent Effect": 6.55}, {"smiles": "COc1ccc(OC)c(C2CCN(CC(C)(C)N3CCOCC3)C2)c1", "note": "(centres undefined)", "Percent Effect": 8.29}, {"smiles": "CNc1cc(-c2cccc(CN)c2)c2cc[nH]c2n1", "Percent Effect": 81.7}, {"smiles": "O=C1C[C@H]2[C@@H](CCN2C(=O)Cc2cccs2)N1CC1CC1", "Percent Effect": 5.83}, {"smiles": "Cn1cc(NC(=O)NCc2ccoc2)ccc1=O", "Percent Effect": 72.7}, {"smiles": "O=C(NC1CC1)N1C[C@H]2CN(Cc3cccc(F)c3)C(=O)[C@H]2C1", "Percent Effect": 5.88}, {"smiles": "CC(C)=CCN1C[C@H]2CC[C@@H]1CN(C(=O)c1ccc3c(c1)OCO3)C2", "Percent Effect": -7.73}, {"smiles": "CC(C)C(=O)N1CC[C@@H]2CN(Cc3ccncc3)S(=O)(=O)[C@@H]2CC1", "Percent Effect": 1.07}, {"smiles": "O=C(CO[C@@H]1CC[C@H]2[C@H]1OCCN2Cc1ccccn1)N1CCCC1", "Percent Effect": 7.53}, {"smiles": "Cc1noc(C)c1CN1C(=O)[C@H]2CC[C@@H]1CN(Cc1ccc(Cl)cc1)C2", "Percent Effect": 3.17}, {"smiles": "COCCNC(=O)c1ccc2ccc(N3CCN(CC4CC4)CC3)n2c1", "Percent Effect": 38.8}, {"smiles": "CC1CCN(c2ccc(C(=O)N3CCCC3c3ccc[nH]3)cn2)CC1", "note": "(centres undefined)", "Percent Effect": 66.8}, {"smiles": "Cc1ccsc1C(=O)N1C[C@@H]2CN(Cc3ccoc3)CCO[C@@H]2C1", "Percent Effect": 3.87}, {"smiles": "CC(C)=CCN1CCN(Cc2nc3ccccc3[nH]2)[C@H]2CS(=O)(=O)C[C@H]21", "Percent Effect": 4.35}, {"smiles": "c1ccc2c(c1)N(CC1CCOC1)CC21CCN(c2cnccn2)CC1", "note": "(centres undefined)", "Percent Effect": 29.6}, {"smiles": "COc1ccc(C(C)C)cc1C1CC(=O)NCc2nc(N(C)C)sc21", "note": "(centres undefined)", "Percent Effect": 7.85}, {"smiles": "CNc1cc(-c2ccc(COCCN)cc2)c2cc[nH]c2n1", "Percent Effect": 4.88}, {"smiles": "COc1cccn(CC(=O)N2CCCC3(CCCCC3)C2)c1=O", "Percent Effect": 76.2}, {"smiles": "CCOC(=O)[C@@H]1CN2CCNC[C@@H]2[C@H]1c1ccccc1", "Percent Effect": 1.12}, {"smiles": "COc1ccc(CNC(=O)Nc2ccc(CN3CCOC3=O)cc2)cc1", "Percent Effect": 2.12}, {"smiles": "COc1ccc(C2CC(=O)Nc3nc(N4CCOCC4)sc32)c(OC)c1", "note": "(centres undefined)", "Percent Effect": 72}, {"smiles": "CC(C)Cn1cncc1CNC(=O)c1cccc(CC2CCNCC2)c1", "Percent Effect": 1.62}, {"smiles": "Cn1ccnc1CN1C[C@H]2CN(S(=O)(=O)c3ccccc3)CCN2C1=O", "Percent Effect": -1.49}, {"smiles": "CC(C)N1[C@H](Cn2cncn2)C[C@@H]2CN(Cc3ccsc3)CC[C@@H]21", "Percent Effect": 0}, {"smiles": "O=C(c1ccsc1)N1C[C@@H]2CCN(c3cccnc3)C[C@@H]2C1", "Percent Effect": -1.97}, {"smiles": "Cc1ccc(C(=O)N2CC[C@@H]3[C@H]2CCC(=O)N3c2ccccc2)o1", "Percent Effect": 2.73}, {"smiles": "O=C(c1ccccn1)N1C[C@@H]2CC[C@H](C1)N(C(=O)CCc1cccs1)C2", "Percent Effect": 5.02}, {"smiles": "c1cnc(N2C[C@@H]3COC[C@]3(COCC3CCCC3)C2)nc1", "Percent Effect": 14.3}, {"smiles": "COCCNC(=O)[C@@]12CCO[C@@H]1CCN(Cc1scnc1C)C2", "Percent Effect": 4.3}, {"smiles": "COc1ccc(C)cc1CN1CCC(c2cc3ncccc3cn2)CC1", "Percent Effect": 66.2}, {"smiles": "O=C(N1CCCC1)N1CC[C@H]2[C@H]1CCN2c1ncccn1", "Percent Effect": 6.8}, {"smiles": "COc1ccc(CN2C[C@@H]3CC[C@H](C2)N(Cc2snnc2C)C3)cc1", "Percent Effect": 11.4}, {"smiles": "O=C(NCc1cnn2cccnc12)c1cccc(CC2CCNCC2)c1", "Percent Effect": 85.5}]}]}
